Screening data deposited in PubChem by Broad Institute.
A selection: hits, their analogues and other compounds. The true share with any hit is near 2.1%.
Shn3 inh set2: inhibitors of Schnurri-3 3'UTR reporter in osteoblasts; Clone20 osteoblast Shn3 3'UTR firefly luciferase, 24 h; inhibition, % at 12.5 µM; 360,000 compounds, 0.52% hits; AID 588674;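 active = mean inhibition of at least 75% with every replicate also reaching 75%; inconclusive = mean inhibition at least 75% but some replicate below; inactive = mean inhibition below 75%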;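 also: 0% = median of neutral control wells and 100% = pilot-screen positive control compound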
aSyn 5UTR inh: MLPCN primary screen, SNCA 5' untranslated region; alpha-synuclein 5'UTR reporter, inhibitor activity; inhibition, % (tested at 7.5 µM); 300,000 compounds, 0.82% hits; AID 1813; in the data active = inhibition above about 60%; inconclusive = no clear call, values can overlap the other calls;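 also: H4 neuroglioblastoma cells stably carrying SNCA 5'UTR luciferase fusion; 0% = DMSO wells and 100% = positive control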
TRPM1 prom inh: inhibitors of MITF-driven TRPM1 promoter in melanoma cells | SK-MEL-5 TRPM1 promoter luciferase, 24 h | inhibition, % at 12.5 µM | 330,000 compounds, 0.83% hits | AID 488899;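 active = mean inhibition across replicates of 60% or more, whatever share of single replicates reaches that level; inconclusive = some that reach 60%, reason not given; inactive = mean inhibition across replicates below 60%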
EBV LMP1 NFkB: Epstein-Barr LMP1 NF-kappaB reporter inhibition. LMP1-induced NF-kappaB luciferase reporter cells, luminescence. inhibition, % at 12.5 µM. 350,000 compounds, 0.69% hits. AID 504558; in the data active = inhibition above about 41%; inconclusive = no clear call, values can overlap the other calls;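 also: 0% = neutral control wells and 100% = reference inhibitor control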
PAX8 inh HTS: lowers PAX8-driven luciferase in RMG-I cells | RMG-I TPO-luciferase reporter, SteadyGlo, 24 h | inhibition, % at 12.6 µM | 360,000 compounds, 1.2% hits | AID 652154;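 active = mean replicate inhibition at least 60% with every replicate also reaching 60%; inconclusive = only one of the two criteria is met; inactive = mean below 60% and not all replicates reaching 60%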;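 also: luciferase light reporting Pax8 driven TPO promoter activity; plate controls were median of neutral control wells for no effect and mitoxantrone controls for full effect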
* marks the source's active call; other numbers are inactive results; ? = inconclusive; . = no result shown.

SMILES	Shn3 inh set2	aSyn 5UTR inh	TRPM1 prom inh	EBV LMP1 NFkB	PAX8 inh HTS
Cc1cc2nc(C3CCN(Cc4nnnn4Cc4cccs4)CC3)[nH]c2cc1C	27	63*	27	-2	.
CCCC[C@@H]1CNCCN1CCc1cc(C(F)(F)F)cc(C(F)(F)F)c1	1	3	30	-2	-8
CCN(CC)c1ccc(NC(=O)CCCCC(=O)Nc2ccc(N(CC)CC)cc2)cc1	23	63*	29	14	1
C[C@H]1CCCCO[C@H](CN(C)S(=O)(=O)c2ccc(Cl)cc2)[C@@H](C)CN([C@@H](C)CO)C(=O)c2cc(NS(=O)(=O)c3ccc(Cl)cc3)ccc2O1	.	.	.	.	83*
COC(=O)c1ccc(CSc2nc(N)cc(N)n2)cc1	-3	-66	-27	-3	.
CN1C2=CC=CC=CC2=[N+](C)C12C([N+](=O)[O-])=CC(=[N+]([O-])[O-])C=C2[N+](=O)[O-] (stereo not drawn)	4	-73	70*	-50	9
Oc1ccc(Nc2ccnc3cc(Cl)ccc23)cc1	17	-5	4	12	-5
COc1ccc(C(O)(CC(C)C)C(CN2CCOCC2)c2ccccc2)cc1 (stereo not drawn)	6	66*	3	-6	-9
COc1ccc(C2CC(c3cccs3)=NN2C(=O)CCl)cc1OC (stereo not drawn)	49	-26	83*	-5	-3
C[C@@H]1CCCCO[C@H](CN(C)C(=O)CCCN(C)C)[C@H](C)CN([C@H](C)CO)C(=O)c2cc(NC(=O)NC3CCCCC3)ccc2O1	.	.	.	.	-8
NC(=O)CCCn1c(C(=O)c2cc(Cl)c(N)c(Cl)c2)c2ccc([N+](=O)[O-])cc2[n+]1[O-]	43	71*	56	-2	58
C[C@@H]1CN([C@@H](C)CO)C(=O)Cc2cc(NS(=O)(=O)c3ccc(Cl)cc3)ccc2O[C@H]1CN(C)Cc1ccc(Oc2ccccc2)cc1	.	.	.	.	106*
CN(Cc1ccccc1)C(=O)Cn1c(=O)oc2cc(S(=O)(=O)N3CCCC3)ccc21	13	-3	5	-1	22
Cc1ccccc1CN(c1ccc(C(=O)NCc2cccnc2)cc1)S(C)(=O)=O	-18	14	4	52*	-10
Cc1ccc(S(=O)(=O)CCC(=O)c2ccc(F)cc2)cc1	73	8	11	-4	96*
CN(C)CC1CCC/C(=C/c2ccc(Cl)cc2)C1=O (stereo not drawn)	6	.	81*	1	-7
COc1cccc(NC(=S)NC(=O)/C=C/c2ccc(F)cc2)c1	-8	7	-4	-3	3
Cc1ccc(NCCN(C)C)c2c(=O)c3cc(O)ccc3sc12	42	.	93*	45*	-13
Cc1ccc(S(=O)(=O)N2CCN(C(=O)c3ccccc3OCc3c(C)noc3C)CC2)cc1C	3	-9	-10	-3	.
Cc1ccc(/C=C2\SC(=S)N(CCCC(=O)Nc3ccccn3)C2=O)cc1	72	107*	79*	56*	.
CC(=O)Nc1cccc(NC(=O)C2CCCN2C(=O)Nc2cccc(C)c2)c1 (stereo not drawn)	10	15	23	-4	.
O=C1c2ccccc2CN1CCNC(=S)NC1CCCCC1	-7	-16	-33	49*	-32
Cc1ccc(-c2[nH]c3ccccc3c2SCCNC(=O)c2ccc(S(=O)(=O)N3CCOCC3)cc2)cc1	57	10	.	5	62*
CC(C)(C)OC(=O)C[C@@H]1C/C=C\C[C@H](CC(=O)N(CCO)Cc2ccccc2)C(=O)N2CCC[C@@H]2COC1=O	-2	.	-3	2	0
COc1cccc2c1C(=O)c1c(O)c3c(c(O)c1C2=O)CC(O)(C(C)=O)CC3OC1CC(O)C(O)C(C)O1 (stereo not drawn)	80	.	77*	31	8
SMILES	Shn3 inh set2	aSyn 5UTR inh	TRPM1 prom inh	EBV LMP1 NFkB	PAX8 inh HTS
COc1ccc(NC(=O)N(C)C[C@H]2Oc3ccc(NS(=O)(=O)c4c(C)noc4C)cc3CC(=O)N([C@H](C)CO)C[C@@H]2C)cc1	.	.	.	.	20
COc1ccc(NC(=O)NCCN2CCc3ccccc3C2)cc1	-24	-2	-4	82*	.
CCCc1ccc(-c2ccc(/C=C/C(=O)O)cc2)nc1	29	115*	86*	75*	-19
O=[N+]([O-])c1ccc(/C([O-])=C(/C(=S)NCc2ccco2)[n+]2ccccc2)cc1	-10	-7	2	-9	-21
C[C@@H]1CN([C@@H](C)CO)C(=O)CCCn2nncc2CO[C@H]1CN(C)Cc1ccc(Oc2ccccc2)cc1	5	.	.	8	-1
Cc1nc2ccc(CN(C)c3ccc(C(=O)N[C@@H](CCC(=O)O)C(=O)O)s3)cc2c(=O)[nH]1	.	103*	.	.	.
COc1cc2c(c(OC)c1OC)-c1ccc(OC)c(=O)cc1C(N)CC2 (stereo not drawn)	7	.	39	-2	76*
Nc1nc(-c2ccccc2)[nH]c(=O)c1N=O	-6	6	7	-5	5
O=C(OCCOc1ccc(Cl)cc1)c1cc(S(=O)(=O)N2CCCCC2)ccc1N1CCOCC1	90*	.	21	4	43
Cc1ccc(S(=O)(=O)Nc2ccc3c(c2)nc(CCN2CCCC2)n3C)cc1	10	0	16	1	94*
O=C(Nc1cccc(F)c1)N[C@@H]1CC[C@@H](CCNS(=O)(=O)c2cccc(Cl)c2)O[C@@H]1CO	.	.	.	.	107*
COc1ccc(C(=O)c2c(C(F)(F)F)oc3c2C(=O)c2ccccc2C3=O)cc1OC	89*	111*	90*	24	.
O=C(CSc1nc2ccccc2c(=O)n1-c1ccccc1)N1CCc2ccccc2C1	83	-4	13	6	.
Oc1ccccc1-c1nnc(SCCN2CCOCC2)n1Cc1ccccc1	51	81*	22	-2	57
CNC[C@H]1Oc2cc(C#CC3CCCCC3)ccc2S(=O)(=O)N([C@H](C)CO)C[C@@H]1C	.	.	.	.	28
C[C@@H]1CCCCO[C@@H](CN(C)Cc2ccc3c(c2)OCO3)[C@H](C)CN([C@@H](C)CO)C(=O)c2cc(NC(=O)Nc3ccc(C(F)(F)F)cc3)ccc2O1	.	.	.	.	88*
Cc1ccc(C2=NN(C(=O)CCl)C(c3cccs3)C2)o1 (stereo not drawn)	9	-49	73*	35	65*
Cc1ccccc1OCC(=O)Nc1cccc(C(=O)O)c1	56	105*	92*	77*	93*
CC(=O)Nc1ccc(-c2nnc(SCc3ccccc3C#N)n2C)cc1	-21	-12	-4	-1	.
Cc1ccc(C)c(S(=O)(=O)N2CCCCC2CCNC(=O)C(=O)NCc2ccncc2)c1 (stereo not drawn)	18	34	15	0	69*
Cc1ccc2nc(-c3ccccc3)cn2c1	84	120*	88*	72*	.
Cc1onc(-c2ccccc2Cl)c1-c1nc(-c2ccccn2)no1	8	2	4	-1	.
O=C(N/N=C/c1ccc([N+](=O)[O-])o1)C1CCCC1	-3	-7	18	5	14
COCCn1c(C)cc(C(=O)CSc2nnnn2C2CCCC2)c1C	34	.	1	70*	39
O=C(C1CC1)N1CC(=O)N2[C@@H](CO)[C@@H](c3ccc(-c4ccccc4F)cc3)[C@@H]2C1	.	.	.	.	10
COc1ccc(OC)c(-c2cc(-c3cccnc3)nc(N)c2C#N)c1	-8	0	5	3	21
